Rows were chosen to be rich in hits. Some 3.5% of all compounds tested hit in one or more screens of this group.
BoNT-F LC inh: BoNT/F light chain protease inhibitors, primary screen, biochemical, flow cytometry, MLPCN library. Multiplex microsphere protease cleavage assay. Botulinum neurotoxin type F light chain protease (Clostridium botulinum). inhibition, % at 10 µM. hit rate 0.22% among 360,000; in the data active means inhibition above about 35%, passing the limit was not always enough; inconclusive means no clear call, values can overlap the other calls; further: plate controls were buffer without enzyme for full effect and enzyme alone for no effect
Bead autofluor: flagged as autofluorescent in microsphere protease counterscreen; AID 624483; fluorescence intensity (no concentration beside the values); hit rate 3.1% among 360,000; compound autofluorescence counterscreen, microsphere flow cytometry; stronger effect = higher value; in the data active means fluorescence intensity above about 16000; inconclusive means no clear call, values can overlap the other calls
BoNT A protease: BoNT/A light chain protease inhibitors, primary screen, biochemical, flow cytometry, MLPCN library; Botulinum neurotoxin type A light chain protease (Clostridium botulinum A str. ATCC 3502); multiplex microsphere protease substrate cleavage; inhibition, % at 10 µM; hit rate 0.17% among 360,000; AID 588499, 2011; further: plate controls were buffer without enzyme for full effect and enzyme alone for no effect
Anthrax LF prot: Bacillus anthracis LF protease inhibitors, primary screen, biochemical, multiplex microsphere, MLPCN library. multiplex microsphere protease cleavage assay. Lethal factor (Bacillus anthracis), P15917. inhibition, % at 10 µM. hit rate 0.12% among 360,000; further: plate controls were buffer without enzyme for full effect and enzyme alone for no effect
Target sequence (P15917 whole entry, looked up): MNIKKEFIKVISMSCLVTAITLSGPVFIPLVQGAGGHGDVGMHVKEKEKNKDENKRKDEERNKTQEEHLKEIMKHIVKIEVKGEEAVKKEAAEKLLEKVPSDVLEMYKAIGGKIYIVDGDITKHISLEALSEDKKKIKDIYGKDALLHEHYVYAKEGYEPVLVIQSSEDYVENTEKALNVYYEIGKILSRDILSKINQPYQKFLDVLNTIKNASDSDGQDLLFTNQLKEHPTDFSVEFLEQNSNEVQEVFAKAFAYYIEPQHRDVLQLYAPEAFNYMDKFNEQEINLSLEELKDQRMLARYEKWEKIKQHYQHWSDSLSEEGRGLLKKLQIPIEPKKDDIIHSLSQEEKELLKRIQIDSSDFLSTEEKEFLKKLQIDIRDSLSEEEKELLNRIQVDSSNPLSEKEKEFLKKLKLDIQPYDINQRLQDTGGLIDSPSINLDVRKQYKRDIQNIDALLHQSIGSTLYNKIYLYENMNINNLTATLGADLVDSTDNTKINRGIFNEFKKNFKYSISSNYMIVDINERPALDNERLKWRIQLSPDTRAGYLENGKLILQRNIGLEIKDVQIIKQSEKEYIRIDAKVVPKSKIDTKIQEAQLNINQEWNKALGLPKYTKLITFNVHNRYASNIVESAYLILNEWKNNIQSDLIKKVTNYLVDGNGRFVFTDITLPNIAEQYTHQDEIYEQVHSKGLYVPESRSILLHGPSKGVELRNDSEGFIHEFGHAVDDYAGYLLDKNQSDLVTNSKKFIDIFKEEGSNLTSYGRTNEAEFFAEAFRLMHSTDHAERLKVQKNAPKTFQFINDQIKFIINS
* hit, by the source's call; ? = inconclusive. Unless noted, no stated cut-off is given here; in the data, active means inhibition above about 30%; inconclusive means no clear call, values can overlap the other calls; inactive means below that.

SMILES	BoNT-F LC inh	Bead autofluor	BoNT A protease	Anthrax LF prot
CCOc1ccc(N=C(NC#N)SCC(=O)NC2CC2)cc1	-1.2	23167*	?	-2.3
COc1ccc(NS(=O)(=O)Cc2ccccc2)cc1OC	-2.1	21419*	2.4	-0.1
Clc1cccc(Cl)c1CO/N=C/c1c(-c2ccccc2)nc2n1CCS2	-7.3	23470*	?	-3.5
COCCNC(=O)C1CCCN(C(=O)c2nc(C)oc2C)CC1 (stereo not drawn)	3.2	2952	-0.1	2.0
COC(=O)Nc1ccc2c(c1)N(C(=O)CCN1CCN3CCCC3C1)c1ccccc1CC2 (stereo not drawn)	?	4356	1.0	4.2
O=c1cccc2n1CC1CC2CN(Cc2c(F)cccc2Cl)C1 (stereo not drawn)	-3.0	9473	-0.4	-1.2
CCCC(=O)N1CCC1(C)C(=O)Nc1cc(OC)ccc1OC (stereo not drawn)	-3.3	2966	0.0	-5.1
O=C1CC(N2CCN(c3cccc(C(F)(F)F)c3)CC2)C(=O)N1c1ccccc1F (stereo not drawn)	-2.8	3123	-1.2	-6.9
Cc1ccc(S(=O)(=O)N2CCN(S(=O)(=O)c3ccccc3)C2)cc1	3.6	21096*	2.6	-5.2
Cc1cc(Cl)ccc1Oc1nc(-c2ccc(F)cc2)ccc1C#N	0.2	22004*	?	-0.8
CCOC(=O)c1c(C)[nH]c(C)c1C(=O)COC(=O)[C@@H](NC(=O)c1ccco1)C(C)C	-1.7	3717	-0.3	-2.8
COc1cccc(-c2nnc(SCC(=O)OC(C)C)n2N)c1	-2.5	19700*	-0.9	-2.9
CCOc1ccccc1C(=O)NC(C)c1ccc2c(c1)OCO2 (stereo not drawn)	2.0	18046*	5.2	1.2
CCN1CCN(C(=O)C(=O)c2c(C)[nH]c3ccccc23)CC1	-9.0	4343	-0.8	-0.1
CC1CN(C2CCN(C(=O)c3ccccc3)CC2)CC(C)O1 (stereo not drawn)	1.1	16799*	-0.3	-2.2
CC1CC(C)CN(S(=O)(=O)c2cccc3cccnc23)C1 (stereo not drawn)	-1.2	5921	0.4	-8.1
O=S(=O)(Cc1ccccc1)Nc1ccccc1	-13.4	3618	0.2	8.9
COc1ccc(NS(=O)(=O)c2cccc(C(=O)NCCCn3ccnc3)c2)cc1	-4.0	6707	0.6	-1.8
O=C(CSc1nnc(-c2ccc(Br)cc2)o1)Nc1cccc2ccccc12	2.2	23146*	1.6	0.3
O=C(Nn1c(C2CC2)nc2ccccc2c1=O)c1ccco1	10.5	20747*	5.4	-6.3
COc1ccc(NS(=O)(=O)c2ccc(NC(=S)NC(=O)C(C)C)cc2)cc1	-21.6	3026	-0.6	-2.1
O=C(Cc1coc2ccc3ccccc3c12)NCc1ccccc1	-2.6	20707*	-2.1	-1.3
COc1cc(CN2C(=O)NC(=O)C3(Cc4cc(C)ccc4N(C)C3)C2=O)cc(OC)c1 (stereo not drawn)	-1.8	22009*	-0.5	-1.9
O=C(NCc1ccc2c(c1)OCO2)c1ccc(CS(=O)(=O)c2cccc(C(F)(F)F)c2)o1	4.1	9545	-0.3	-7.5
COc1ccc(-c2cn(CCO)nc2-c2ccc(OC)cc2)cc1	-8.1	3584	-2.9	5.2
SMILES	BoNT-F LC inh	Bead autofluor	BoNT A protease	Anthrax LF prot
O=C(CCCn1c(=S)[nH]c2cc3c(cc2c1=O)OCO3)N1CCN(c2ccccn2)CC1	8.7	19027*	?	-1.3
COc1ccc2ccccc2c1C1CC(=O)N2CN(C)CSC2=C1C#N (stereo not drawn)	-0.9	20088*	?	1.0
CCCCc1cc(=O)oc2c(CN(C)C)c(O)c(Cl)cc12	-3.3	23705*	-0.4	-1.6
Cc1sc2ncn(CC(=O)N3CCCCC3)c(=O)c2c1C	-0.6	2259	-0.1	-1.4
COc1cc(/C=C(\C#N)c2nc3ccc(C)cc3[nH]2)c([N+](=O)[O-])cc1OC	2.0	3421	2.7	-5.7
O=C(c1cccc(Br)c1)N1CCN(C(=O)N2CCCCC2)CC1	-19.5	9790	-2.0	-0.5
CCCN(CCC)S(=O)(=O)c1ccc(C(=O)OCCN2C(=O)c3cccc4c(N5CCOCC5)ccc(c34)C2=O)cc1	32.0	10692	37.4*	37.3*
CC(=O)N1CCN(S(=O)(=O)c2cccc(C(=O)N3CCN(S(=O)(=O)c4c(C)c(C)cc(C)c4C)CC3)c2)CC1	6.7	3866	0.0	3.3
C/C(=N\NC(=O)c1cc(C)oc1C)c1ccc2ccccc2c1	4.3	5487	-1.3	0.4
CCc1ccc(NC(=S)N(CCOC)C2CCN(C(C)=O)CC2)cc1	39.9*	3400	-1.3	26.2

Screening results deposited in PubChem BioAssay by NMMLSC.
